Measurements as given in PubChem BioAssay (EPA / NIEHS).
Calls of active or inactive are those of the source. The calls were made as follows: active = hit-call score of the fitted dose curve at least 0.9, where 1 is the maximum; inactive = score below 0.9.

Test: ATG_PBREM_CIS: Attagene CIS-FACTORIAL HepG2 Assay for human Phenobarbital-responsive Enhancer Module (PBREM) (AID 2282955)
Details: HepG2 PBREM cis-reporter, Attagene multiplexed transcription; actives raise or lower the signal
Description: ATG_CIS is a cell-based, multiplexed-readout assay that uses HepG2, a human liver cell line, with measurements taken at 24 hours after chemical dosing in a 24-well plate.ATG_PBREM_CIS is one of 52 assay component(s) measured or calculated from the ATG_CIS assay. It is designed to make measurements of mRNA induction, a form of inducible reporter, as detected with fluorescence intensity signals by Reverse transcription polymerase chain reaction (RT-PCR) and Capillary electrophoresis technology.Data from the assay component ATG_PBREM_CIS was analyzed into 1 assay endpoint. This assay endpoint, ATG_PBREM_CIS, was analyzed with bidirectional fitting relative to DMSO as the negative control and baseline of activity. Using a type of inducible reporter, measures of mRNA for gain or loss-of-signal activity can be used to understand the reporter gene at the transcription factor-level as they relate to the gene NR1I3. Furthermore, this assay endpoint can be referred to as a primary readout, because this assay has produced multiple assay endpoints where this one serves a reporter gene function. To generalize the intended target to other relatable targets, this assay endpoint is annotated to the nuclear receptor intended target family, where the subfamily is non-steroidal.
Human liver HepG2 cells are transiently transfected with multiple reporter transcription units (MRTUs) in 6-well plates using FuGene 6 reagent (Roche; 3 ml FuGene/1 mg DNA). The MRTU constructs are regulated by a cis-regulating element (promoter). […] A major difference between the CIS and TRANS system is that in CIS activities of endogenous TFs are measured, whereas the TRANS assay evaluates changes in activities of exogenous, chimeric NR-Gal4 proteins. […] At the end of 24 hour incubation, total RNA was isolated using TriZol reagent (Invitrogen). The isolated RNA is then reverse-transcribed using oligo(dT) primer and Mo-MLV reverse transcriptase (Invitrogen) with DNAse I (Ambion) treatment for 30 min. The one-tenth of the produced cDNA was amplified by PCR using Taq DNA polymerase (Invitrogen) and two reporter sequence-specific primers. The PCR products were fluorescently labeled by primer extension with 6-arboxyfluorescein (6-FAM) 5'-labeled reporter sequence-specific primer (2 min at 95 C, 20 s at 68 C and 10 min at 72 C) and these products were digested with 5U of HpaI (New England Biolabs) for 2h at 37 C. The fragments were purified using Qiaquick PCR columns (Qiagen), analyzed on an ABI 3130xL genetic analyzer (Applied Biosystems) with peak positions identified by using a set of X-rhodamine (ROX)-labeled MapMarker1000 molecular weight standards (BioVentures). The raw capillary electrophoresis data was processed using Attagraph software (Attagene).
With CCOC(=O)OC(=O)OCC the outcome was “inactive”.
In the case of CCCc1ccc(O)c(OC)c1, the outcome is reported as “inactive”.
In the case of CCCCC(=O)O, the outcome is reported as “inactive”.
With CC1=NN(c2ccc(S(=O)(=O)O)cc2)C(=O)C1N=Nc1ccccc1 (stereo not given) the outcome was “inactive”.
With C=C1C[C@H]2[C@@H]3C=C(C)C4=CC(=O)CC[C@]4(C)[C@H]3CC[C@]2(C)[C@@]1(OC(C)=O)C(C)=O the AC50 was 113 µM (active).
In the case of C=CC(=O)OCC(C)OCC(C)OCC(C)OC(=O)C=C (stereo not given), the outcome is reported as “inactive”.
In the case of O=C(C=Cc1ccccc1)OCCc1ccccc1, the outcome is reported as “inactive”.
In the case of CC(C)CCOCc1ccccc1, the outcome is reported as “inactive”.
With CCCCNS(=O)(=O)c1ccc(C)cc1 the outcome was “inactive”.
With C=C(C)C(=O)OCCCCCCCCCCCC the outcome was “inactive”.
In the case of C=C(C)C(=O)OCCOC(=O)C(=C)C, the outcome is reported as “inactive”.
For CC(C)CCCCCOC(=O)CS, the outcome was “inactive”.
In the case of CC(C)=CCCC(C)=CC#N, the outcome is reported as “inactive”.
For CCOC(=O)[C@H](O)[C@@H](O)C(=O)OCC, the outcome was “inactive”.
In the case of Cc1ccc([N+](=O)[O-])cc1N, the outcome is reported as “inactive”.
For CC=C(C)C(C)=O, the outcome was “inactive”.
For CCCCC(C=O)CC (stereo not given), the outcome was “inactive”.
For CC(=O)OC1CCCCC1C(C)(C)C (stereo not given), the outcome was “inactive”.
In the case of C=CC(=O)OCCCCCCOC(=O)C=C, the outcome is reported as “inactive”.
In the case of CCCCC(CC)COC(=O)/C=C/c1ccc(OC)cc1 (stereo not given), the outcome is reported as “inactive”.
For Cc1ccc2c(c1)CCCN2, the outcome was “inactive”.
In the case of O=C1CCCCCCCCCCCN1, the outcome is reported as “inactive”.
For O=C(O)C(F)(F)C(F)(F)C(F)(F)C(F)(F)C(=O)O, the outcome was “inactive”.
In the case of CCCCCC1=CCCC1=O, the outcome is reported as “inactive”.
In the case of CCC(C)(O)CCCC(C)C (stereo not given), the outcome is reported as “inactive”.
For CCCCOCC(C)O (stereo not given), the outcome was “inactive”.
In the case of O=C(O)CCC(=O)O, the outcome is reported as “inactive”.
In the case of CCNc1nc(NC(C)(C)C)nc(OC)n1, the outcome is reported as “inactive”.
For CC(C)c1ccc(O)c(C(C)C)c1, the outcome was “inactive”.
For CCOc1ccc(NC(N)=O)cc1, the outcome was “inactive”.
In the case of Cc1noc(NS(=O)(=O)c2ccc(N)cc2)c1C, the outcome is reported as “inactive”.
In the case of C=CCCCCCCCCC=O, the outcome is reported as “inactive”.
For Nc1nc(N)nc(-c2ccccc2)n1, the outcome was “inactive”.
In the case of CCC(C)C(=O)OCCc1ccccc1 (stereo not given), the outcome is reported as “inactive”.
For [Cl][Sc]([Cl])[Cl], the outcome was “inactive”.
In the case of CC(CC(C)C)=NO, the outcome is reported as “inactive”.
For C=CC(=O)OCCCCCCCCCC, the outcome was “inactive”.
For C=CC(=O)OCCCCCCCC(C)C, the outcome was “inactive”.
For CCCCC1C(=O)N(c2ccccc2)N(c2ccccc2)C1=O, the outcome was “inactive”.
In the case of CCCCOCCOC(=O)COc1ccc(Cl)cc1Cl, the outcome is reported as “inactive”.
